Results published in PubChem BioAssay AID1347069 (National Center for Advancing Translational Sciences (NCATS), 2019).
Screen size: about 44,000 compounds; fewer than 10 were called active. Calls follow the shape of the dose curve; as a rule, active = well fitted inhibition curve with a large enough effect; inconclusive = small, poorly fitted or top-dose-only effect; inactive = flat fitted curve, though single readings scatter. The list is a sample of the results.

Molecular target: Tumor susceptibility gene 101 protein (Homo sapiens) (UniProt Q99816)
Sequence (Q99816 whole entry, looked up): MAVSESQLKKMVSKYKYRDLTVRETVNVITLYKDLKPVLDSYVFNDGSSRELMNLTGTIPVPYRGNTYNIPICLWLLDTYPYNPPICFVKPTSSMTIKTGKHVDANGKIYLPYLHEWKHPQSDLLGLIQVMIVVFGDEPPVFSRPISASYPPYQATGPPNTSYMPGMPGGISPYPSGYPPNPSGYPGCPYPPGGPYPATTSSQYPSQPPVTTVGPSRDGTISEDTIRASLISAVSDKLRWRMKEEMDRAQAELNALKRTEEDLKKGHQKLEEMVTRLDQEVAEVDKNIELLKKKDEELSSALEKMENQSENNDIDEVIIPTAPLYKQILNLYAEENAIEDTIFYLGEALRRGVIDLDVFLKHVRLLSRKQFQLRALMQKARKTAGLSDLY
Assay: qHTS Validation Assay for Inhibitors of HIV-1 Budding by Blocking the Interaction of PTAP/TSG101: Sytravon Library Screen; also: 0% is about no effect
Conditions: Fluorescence polarization, FITC-PTAP peptide/Tsg101, 20 min; series mostly up to 115 µM; activity change, negative = inhibition: at the top concentration
Description: Stages of the HIV-1 replication cycle, specifically virus assembly and release, provide underexploited targets for the development of novel antiviral inhibitors. The late stages of HIV-1 replication are mediated by the Gag precursor protein, Pr55Gag. Expression of Pr55Gag is both necessary and sufficient for the production of virus-like particles from Gag-expressing cells. The Gag protein hijacks key host proteins involved in endocytic machinery of the host cell to promote endosomal processing and viral budding. The budding process requires a direct interaction between a […] (PTAP) motif in the p6 domain of Gag and the cellular endosomal sorting protein known as Tsg101. In this way, the Gag PTAP motif promotes the host cells to recruit viral particles to the plasma membrane where the new viral particles are released, effectively turning the host cells into viral factories. A fluorescence polarization assay has been developed to quantitatively measure the PTAP-Tsg101 interaction which can be used to screen for inhibitors of this interaction. This assay was run against the NCGC Sytravon Library collection. NIH Molecular Libraries Probe Production Network [MLPCN] NIH Chemical Genomics Center [NCGC] Grant: R03 MH087464-01A1 PI Name: Dr. Eric Freed, NCI
Two uL of the Tsg101 binding domain in buffer (10 mM HEPES pH 7.5; 0.15 M NaCl, 0.01% Tween 20; 3 mM EDTA;0.1 mM TCEP) was dispensed into Greiner black MB 1536-well plates (final concentration 10 uM). Then, 23 nL of compounds or DMSO were delivered to each well using a pin tool. Finally, 2 uL of a FITC-labeled peptide containing the PTAP motif (1) in the same buffer was dispensed (50 nM final concentration) and the binding was allowed to proceed for 20 min. at r.t. Fluorescent polarization was determined using FITC excitation and polarized emission filters on a Perkin Elmer Envision. Assay cut-off (positive/negative criteria): Actives defined by CRC class, <25 µM; Efficacy <60% inhibition. The total fluorescent intensity from S and P channels will be used to flag fluorescent compounds.

Activity change, negative = inhibition, inactive:
COc1ccccc1C(=O)Nc1c(C(=O)N(C)Cc2ccccc2)sc2nc(C)c(Cl)c(C)c12 -1.59%
CCOC(=O)C1CCN(c2nc3c(S(=O)(=O)c4ccc(CC)cc4)nnn3c3ccc(Cl)cc23)CC1 3.23%
COc1ccc(OC)c(NC(=O)CSC2=Nc3ccccc3C3=NC(CC(=O)NCc4ccc(F)cc4)C(=O)N23)c1 (configuration not stated) 1.59%
COc1ccc(Cl)cc1NC(=O)CSc1nc(=O)[nH]c2c1CCCC2 -2.93%
CCOc1ccc(NC(=O)c2cc(S(=O)(=O)N3CCCC3)c[nH]2)cc1 -8.6%
CCCCNC(=O)C1CCCN(c2nnc(C)c3c(C)n(-c4ccc(Cl)cc4)nc23)C1 (configuration not stated) -6.8%
Cc1ccc(NC(=O)CSc2nnc3[nH]c(=O)cc(C)n23)cc1Cl -1.4%
Cc1cc(OC(C)C(=O)Nc2sc3c(c2C(N)=O)CCCC3)ccc1Cl (configuration not stated) -0.431%
COc1ccc(N2C(=O)CS(=O)(=O)C23C(=O)N(Cc2ccc(C)cc2)c2ccccc23)cc1Cl (configuration not stated) 2.62%
O=C(CCS(=O)(=O)c1cc(Br)cc2c1N(C(=O)C1CC1)CC2)Nc1ccc(C(F)(F)F)cc1 0.0494%
Cc1nc2ccc(S(=O)(=O)N(CC(=O)Nc3ccc(F)cc3)Cc3ccccc3)cc2s1 1.33%
COc1ccccc1Nc1nc(N)nc(N)c1S(=O)(=O)c1ccccc1 2.79%
CCOc1cccc(C(=O)Nc2nnc(S(=O)(=O)N(C)c3ccc(C)cc3)s2)c1 4.37%
Cn1c(=O)c2c(-c3ccccc3Br)n(Cc3ccccc3)cc2n(C)c1=O -2.21%
CC1(C)N=C(SCc2ccccc2Cl)c2ccccc2N1 -5.04%
Cc1nnc(N2CCC(C(=O)Nc3ccc(F)cc3)CC2)c2nn(-c3ccc(Cl)cc3)c(C)c12 -0.22%
COc1cccc(N2CCN(C(=O)CCCCCn3c(=O)[nH]c4ccccc4c3=O)CC2)c1 -2.04%
Cc1cccc(NC(=O)N2CCN(C)c3ncccc32)c1C -11.3%
CCCCOc1ccc(CN2C(=O)C(=O)c3cc(Br)cc(C)c32)cc1OC 3.1%
CN1CCN(c2oc(-c3ccc(COc4ccc(Cl)cc4)o3)nc2C#N)CC1 -1.61%
Cc1nn(-c2ccc(N3CCCCC3)nn2)c(C)c1CCC(=O)NCc1ccccc1F 1.09%
CC(=O)N1c2ccc(S(=O)(=O)N3CCCCCC3)cc2CC1C(=O)NCc1ccccc1C (configuration not stated) 1.47%
Cc1ccc(NC(=O)c2ccc3[nH]c(C)cc(=O)c3c2)c(C)c1 -2.8%
COc1cc(CNCCSc2nnnn2C)ccc1OCc1ccc(Cl)cc1Cl -9.59%
COc1ccccc1CNC(=O)c1ccc(NC(=O)N2CC(C)Sc3ccccc32)cc1 (configuration not stated) -5.63%
CCC(=O)Nc1ccccc1-c1nc2ccccc2n(CC(=O)Nc2ccc(C)c(C)c2)c1=O -2.55%
Cc1cc(C)c(NC(=O)CN2C(=O)c3cccnc3Oc3ccc(Cl)cc32)c(C)c1 0.363%
